Results filed as inconclusive are left out. The source made the active and inactive calls. Rule for the calls, unless noted: active = hit-call score of the fitted dose curve at least 0.9, where 1 is the maximum; inconclusive = response in the unintended direction; inactive = score below 0.9.
Experiments:
[1] = Tanguay_ZF_120hpf_MORT_legacy: (Legacy) Oregon State University Tanguay Lab 120 Hour Post-fertilization zebrafish Assay for Mortality (AID 2283633)
In short: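 Static waterborne exposure from 6 to 120 hpf at 28C of single dechorionated wild-type (5D) embryos per well, 0.64% DMSO final. Death recorded present/absent by brightfield at 24 and 120 hpf.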

[2] = Tanguay_ZF_120hpf_YSE_legacy: (Legacy) Oregon State University Tanguay Lab 120 Hour Post-fertilization zebrafish Assay for Yolk Sac Edema (AID 2283634);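 for AC50: actives raise the incidence of yolk sac edema above the DMSO baseline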
In short: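 Presence or absence of yolk sac edema was recorded at 120 hpf in surviving larvae. These were wild-type Tropical 5D embryos, chorion removed at 4 hpf, held in static exposure at 28C from 6 hpf with 0.64% DMSO vehicle.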

[3] = Tanguay_ZF_120hpf_AXIS_legacy: (Legacy) Oregon State University Tanguay Lab 120 Hour Post-fertilization zebrafish Assay for Body Axis Malformation (AID 2283635);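 for AC50: potency for an increased fraction of larvae scored with body axis malformation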
In short: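 Binary scoring of axis defects at 120 hpf under brightfield, fitted positive versus DMSO. Tropical 5D embryos, chorion removed by pronase at 4 hpf, were singly exposed in sealed, dark plates at 28C from 6 hpf; DMSO 0.64% final.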

[4] = Tanguay_ZF_120hpf_EYE_legacy: (Legacy) Oregon State University Tanguay Lab 120 Hour Post-fertilization zebrafish Assay for Eye Malformation (AID 2283636)
In short: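 Dechorionated wild-type Tropical 5D zebrafish embryos were exposed statically from 6 hpf, one per well, to 120 hpf at 28C in sealed, foil-covered plates with 0.64% DMSO. Eye malformation was scored present/absent by brightfield microscopy against DMSO controls.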

[5] = Tanguay_ZF_120hpf_SNOU_legacy: (Legacy) Oregon State University Tanguay Lab 120 Hour Post-fertilization zebrafish Assay for Snout Malformation (AID 2283637)
In short: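 Tropical 5D wild-type zebrafish embryos, dechorionated with pronase at 4 hpf, were exposed singly from 6 hpf to 120 hpf statically at 28C in 0.64% DMSO. Snout malformation was scored present/absent by brightfield microscopy, fitted against DMSO.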

[6] = Tanguay_ZF_120hpf_JAW_legacy: (Legacy) Oregon State University Tanguay Lab 120 Hour Post-fertilization zebrafish Assay for Jaw Malformation (AID 2283638)
In short: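 Binary jaw-malformation call at 120 hpf by brightfield microscopy. Embryos (Tropical 5D strain, chorion removed at 4 hpf) were dosed statically at 6 hpf, one per well, at 28C with 0.64% DMSO. Embryos that died were not scored.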

[7] = Tanguay_ZF_120hpf_OTIC_legacy: (Legacy) Oregon State University Tanguay Lab 120 Hour Post-fertilization zebrafish Assay for Otic Vesicle Malformation (AID 2283639)
In short: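 Embryos from 5D wild-type adults exposed in plates; DMSO 0.64% v/v final. Sealed, light-protected, 28C, static to 120 hpf. Otic vesicle malformation recorded as binary endpoint; gain-of-signal fitted vs DMSO.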

[8] = Tanguay_ZF_120hpf_PE_legacy: (Legacy) Oregon State University Tanguay Lab 120 Hour Post-fertilization zebrafish Assay for Pericardial Edema (AID 2283640);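 for AC50: potency for increased incidence of pericardial edema versus DMSO baseline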
In short: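 Scoring was binary, by brightfield microscopy at 120 hpf, and skipped where mortality occurred. Wild-type embryos were kept under sealed, foil-covered static exposure at 28C in 0.64% (vol/vol) DMSO.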

[9] = Tanguay_ZF_120hpf_BRAI_legacy: (Legacy) Oregon State University Tanguay Lab 120 Hour Post-fertilization zebrafish Assay for Brain Malformation (AID 2283641)
In short: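 Binary brightfield scoring of brain malformation at 120 hpf in Tropical 5D larvae held under static exposure at 28C (0.64% v/v DMSO), non-mortality endpoints skipped if dead. Positive control: 5uM trimethyltin chloride; fit versus DMSO.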

[10] = Tanguay_ZF_120hpf_SOMI_legacy: (Legacy) Oregon State University Tanguay Lab 120 Hour Post-fertilization zebrafish Assay for Somite Malformation (AID 2283647)
In short: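 Binary somite-defect scoring at 120 hpf, omitted for embryos that died, in wild-type (Tropical 5D) zebrafish with chorion removed by pronase at 4 hpf; static exposure began 6 hpf, single embryos per well, 28C, 0.64% DMSO; fitted positive versus DMSO.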

[11] = Tanguay_ZF_120hpf_PFIN_legacy: (Legacy) Oregon State University Tanguay Lab 120 Hour Post-fertilization zebrafish Assay for Pectoral Fin Malformation (AID 2283648);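 note: each larva judged yes or no for fin defect by brightfield with dead larvae skipped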
In short: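 Tropical 5D wild-type embryos, dechorionated with pronase at 4 hpf, were placed singly in wells at 6 hpf and statically exposed until 120 hpf at 28C, sealed and dark, with 0.64% (vol/vol) final DMSO; pectoral fin malformation scored present/absent.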

[12] = Tanguay_ZF_120hpf_CFIN_legacy: (Legacy) Oregon State University Tanguay Lab 120 Hour Post-fertilization zebrafish Assay for Caudal Fin Malformation (AID 2283649)
In short: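 Binary brightfield scoring of caudal fin defects at 120 hpf after static, light-shielded exposure at 28C from 6 hpf. Tropical 5D embryos, chorion removed with pronase at 4 hpf, final DMSO 0.64%.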

[13] = Tanguay_ZF_120hpf_PIG_legacy: (Legacy) Oregon State University Tanguay Lab 120 Hour Post-fertilization zebrafish Assay for Pigmentation Malformation (AID 2283650)
In short: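 Tropical 5D wild-type zebrafish embryos, dechorionated with pronase at 4 hpf, were exposed singly from 6 hpf to 120 hpf statically at 28C in sealed, dark plates with 0.64% DMSO; pigmentation scored present/absent by brightfield microscopy, fitted against DMSO.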

[14] = Tanguay_ZF_120hpf_CIRC_legacy: (Legacy) Oregon State University Tanguay Lab 120 Hour Post-fertilization zebrafish Assay for Circulatory Malformation (AID 2283651)
In short: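 Read-out: presence or absence of circulatory malformation at 120 hpf, scored by brightfield microscopy, fitted in the gain-of-signal direction against DMSO baseline. Wild-type 5D larvae were exposed from 6 hpf after enzymatic chorion removal.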

[15] = Tanguay_ZF_120hpf_SWIM_legacy: (Legacy) Oregon State University Tanguay Lab 120 Hour Post-fertilization zebrafish Assay for Swim Bladder Malformation (AID 2283654);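 note: swim bladder malformation in each larva scored yes or no under brightfield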
In short: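 Dechorionated Tropical 5D wild-type embryos, placed singly from 6 hpf, were statically exposed at 28C to 120 hpf with 0.64% DMSO final; swim bladder malformation was scored present/absent by brightfield microscopy, gain of signal relative to DMSO controls.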

[16] = biological target: Cellular tumor antigen p53 (Homo sapiens) (UniProt P04637); experiment: TOX21_p53_BLA_p4_ratio: Tox21 HCT-116 p53 Agonism Beta-lactamase Assay, Ratio, Phase 4 (AID 2283601)
In short: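 HCT116 cells carrying an inducible beta-lactamase reporter were plated at 4000 cells/well, rested 5 h, then exposed to compounds in DMSO (217-fold dilution) for 16 h at 37C. CCF4-AM substrate was loaded 2 h at room temperature; 460/530 nm emission ratio scored gain-of-signal versus DMSO.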

[17] = TOX21_p53_BLA_p4_viability: Viability Assessment in the Tox21 HCT-116 p53 Agonism Beta-lactamase Assay, Phase 4 (AID 2283597);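 note: hits lower the luminescence signal meaning cytotoxicity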
In short: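 Following a 16 h exposure at 37C, the treated HCT116 wells were first read for the FRET ratio. They were then lysed with CellTiter-Glo, and ATP luminescence was recorded after 30 min at room temperature.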

[18] = biological target: Cellular tumor antigen p53 (Homo sapiens) (UniProt P04637); experiment: TOX21_p53_BLA_p5_ratio: Tox21 HCT-116 p53 Agonism Beta-lactamase Assay, Ratio, Phase 5 (AID 2283599)
In short: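 HCT-116 cells carrying a p53-inducible beta-lactamase reporter were seeded at 4000 cells/well and dosed after 5 h with compound in DMSO (217-fold dilution). After 16 h at 37C, CCF4-AM substrate was added for 2 h, and the 460/530 nm emission ratio was scored as gain-of-signal versus DMSO.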

[19] = TOX21_p53_BLA_p5_viability: Viability Assessment in the Tox21 HCT-116 p53 Agonism Beta-lactamase Assay, Phase 5 (AID 2283600)
In short: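 After the 460/530 nm beta-lactamase measurement, the wells received an ATP-detection luciferase reagent; signal was read 30 min later at RT. Compound treatment lasted 16 h on cells pre-incubated 5 h post-seeding.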

[20] = read-out: solute carrier (SLC22A6), SLC22A6 (gene 9356); experiment: LTEA_HepaRG_SLC22A6: Life Technologies and Expression Analysis (LTEA) Assay for solute carrier (SLC22A6) using HepaRG (AID 2283653; active = hit-call score of the fitted dose curve at least 0.9, where 1 is the maximum; inactive = score below 0.9); conditions: mRNA level, 48 h; actives raise or lower the signal
In short: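 SLC22A6 transcript was measured by TaqMan qRT-PCR, normalized to three housekeeping genes, after 48 h duplicate exposure of HepaRG cells (100 uM top, half-log steps, 0.5% DMSO); bidirectional fit against vehicle.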

Measured: AC50

Cellular tumor antigen p53 (Homo sapiens), sequence (P04637 whole entry, looked up): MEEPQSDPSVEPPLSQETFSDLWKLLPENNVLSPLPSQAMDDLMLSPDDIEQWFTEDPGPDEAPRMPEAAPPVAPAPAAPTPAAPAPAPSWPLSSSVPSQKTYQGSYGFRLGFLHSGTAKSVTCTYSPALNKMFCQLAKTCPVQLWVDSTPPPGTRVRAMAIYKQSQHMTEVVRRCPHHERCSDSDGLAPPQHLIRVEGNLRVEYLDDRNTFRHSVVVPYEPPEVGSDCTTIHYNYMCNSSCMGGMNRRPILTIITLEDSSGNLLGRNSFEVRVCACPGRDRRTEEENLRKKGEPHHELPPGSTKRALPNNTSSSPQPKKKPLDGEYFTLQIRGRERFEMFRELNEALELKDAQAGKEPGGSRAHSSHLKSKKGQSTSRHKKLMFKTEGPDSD

CCNc1nc(NC(C)C)nc(SC)n1
not listed: [16] | [17] | [18] | [19] | [20]
inactive: all other assays above

Cc1cc2c3c(c1)C(c1ccccc1)=N[C@@H](NC(=O)c1ccncc1)C(=O)N3CC2
not listed: [6] | [14] | [15] | [17] | [18] | [19] | [20]
inactive: all other assays above

Nn1cnnc1
not listed: [6] | [13] | [18] | [19] | [20]
inactive: all other assays above

Oc1ccc(Cl)cc1Cl
not listed: [2] | [6] | [9] | [14] | [20]
inactive: all other assays above

CC1=C2C[C@H]3[C@@H](CC=C4C[C@@H](O)CC[C@@]43C)[C@@H]2CC[C@]12O[C@@H]1C[C@H](C)CN[C@H]1[C@H]2C
active: [2] 17.2 µM | [3] 0.33 µM | [5] 21 µM | [8] 20.2 µM | [11] 21.8 µM | [12] 16.6 µM | [13] 20 µM
not listed: [6] | [15] | [17]
inactive: all other assays above

ClC1=C(Cl)[C@]2(Cl)[C@@H]3[C@@H]4C[C@@H]([C@H]5O[C@@H]45)[C@@H]3[C@@]1(Cl)C2(Cl)Cl
not listed: [3] | [6] | [11] | [13] | [14] | [20]
inactive: all other assays above

CC#Cc1cc(C)nc(Nc2ccccc2)n1
not listed: [3] | [7] | [8] | [18] | [20]
inactive: all other assays above

O=C(NC(=O)c1cc(F)c(F)cc1Cl)Nc1cc(F)ccc1N1CCC(C(=O)O)CC1
not listed: [9] | [18] | [19] | [20]
inactive: all other assays above

CCCCCCOC(=O)c1ccccc1C(=O)OCCCCCC
not listed: [3] | [6] | [7] | [12] | [15] | [17] | [20]
inactive: all other assays above

CN(C)c1nc(=O)n(C2CCCCC2)c(=O)n1C
inactive: [1] | [2] | [3] | [4] | [5] | [7] | [8] | [9] | [12] | [14]

Cc1ccccc1CO[C@@H]1C[C@@]2(C(C)C)CC[C@]1(C)O2
not listed: [1] | [16] | [17] | [18] | [19] | [20]
inactive: all other assays above

C=CC(N)=O
not listed: [6] | [17] | [20]
inactive: all other assays above

O=S(=O)(O)C(F)(F)C(F)(F)C(F)(F)C(F)(F)F
inactive: [17] | [18] | [19] | [16] | [1] | [3] | [4] | [5] | [13] | [15]

Clc1ccc(C(Cl)(Cl)Cl)cc1
inactive: [18] | [16] | [1] | [2] | [3] | [4] | [6] | [8] | [10] | [13] | [15]

CCC(=O)O[C@H]1CC[C@H]2[C@@H]3CCC4=CC(=O)CC[C@]4(C)[C@H]3CC[C@]12C
not listed: [6] | [16] | [17] | [20]
inactive: all other assays above

Cc1cc(O)ccc1Cl
not listed: [2] | [6] | [9] | [10] | [15] | [20]
inactive: all other assays above

O=C(O)C(F)(F)C(F)(F)C(F)(F)C(F)(F)C(F)(F)C(F)(F)C(F)(F)C(F)(F)C(F)(F)F
not listed: [4] | [6] | [8] | [11]
inactive: all other assays above
